Results: PubChem BioAssay (NCATS)
Records with an inconclusive call do not appear. Entries that show only a call come without a potency. Active and inactive are the calls of the source. Calls follow the shape of the dose curve; as a rule, active = well fitted inhibition curve with a large enough effect; inconclusive = small, poorly fitted or top-dose-only effect; inactive = flat fitted curve, though single readings scatter.

The compounds below were run against Aldehyde dehydrogenase, mitochondrial (Homo sapiens) (UniProt P05091) (assay: qHTS for Inhibitors of the Aldehyde Dehydrogenase Family (ALDH2) Primary screen (AID 2061308; also: nearly all actives have a fitted effect of over 55% in size)). Conditions: ALDH2 enzyme inhibition qHTS, 1536-well; series mostly up to 56 µM.

**Q.** `Cc1ccnc(NC(=S)N2CCN(c3cc(C(F)(F)F)cc(C(F)(F)F)c3)CC2)c1` was tested. Which Potency did it give?
**A.** The Potency was “inactive”.

**Q.** How did the Potency turn out when `CCN1CCC[C@@H]1CNC(=O)c1ccc2c(c1)NC(=O)/C(=C/c1ccccc1F)S2` was run?
**A.** The Potency was “inactive”.

**Q.** With `O=C1CCCC2=C1C(c1[nH]ncc1Cl)NC(=NCc1ccoc1)N2` (stereo not given) as the compound, how does the Potency read?
**A.** Its Potency is “inactive”.

**Q.** `O=C(OCC#CCSc1nnc(-c2cccc3ccccc23)o1)c1ccc(SC(F)(F)F)cc1` was tested. Which Potency did it give?
**A.** The Potency was “inactive”.

**Q.** `COc1cc(F)c(S(=O)(=O)N2CCCN(S(=O)(=O)c3cccc(N)c3)CC2)c(F)c1` was tested. Which Potency did it give?
**A.** Its Potency is “inactive”.

**Q.** Which Potency does the source give for `Cc1cc2c(s1)c1cnn(Cc3cccc(Cl)c3)c(=O)c1n2C` here?
**A.** The Potency was “inactive”.

**Q.** For `COc1ccccc1C1N=C(Nc2nc3ccccc3o2)NC2=C1C(=O)CCC2` (stereo not given), which Potency is on record?
**A.** The Potency was “inactive”.

**Q.** With `O=C(OCC#CCSc1nnc(-c2cccc3ccccc23)o1)c1ccc(Cl)cc1` as the compound, how does the Potency read?
**A.** The Potency was “inactive”.

**Q.** With `CC(C)(C)OC(=O)Cc1nnc(-c2cc3ccccc3[nH]2)s1` as the compound, how does the Potency read?
**A.** Its Potency is “inactive”.

**Q.** With `COc1ccc(-c2nc3ccc(OC)cc3s2)cc1` as the compound, how does the Potency read?
**A.** The Potency was “inactive”.

**Q.** With `CC(=O)Nc1sc2c(c1-c1ccccc1F)CCNC2` as the compound, how does the Potency read?
**A.** Its Potency is “inactive”.

**Q.** `Fc1ccc(Nc2nc(-c3ccncc3)nc3ccccc23)cc1F` was tested. Which Potency did it give?
**A.** Its Potency is “inactive”.

**Q.** For `CN(c1ccc(NC(=O)Nc2ccccc2)cc1)S(=O)(=O)c1cnn(-c2ccc(F)cc2)c1`, which Potency is on record?
**A.** The Potency was “inactive”.

**Q.** Which Potency does the source give for `NCCCCNc1ncnc2ccc(-c3ccc4c(c3)OCO4)cc12` here?
**A.** Its Potency is “inactive”.

**Q.** For `C=C(C)C(=O)O[C@H]1/C(C=O)=C\CC/C(CO)=C/[C@H]2OC(=O)C(=C)[C@@H]2[C@@H]1OC`, which Potency is on record?
**A.** Its Potency is “inactive”.

**Q.** How did the Potency turn out when `Cc1ccc(S(=O)(=O)Nc2cnccc2C(=O)Nc2nc(-c3ccccc3F)cs2)cc1` was run?
**A.** The Potency was “inactive”.

**Q.** `CN(C)c1ccc(-c2ccc(=O)n(CC(=O)NCCc3ccccc3)n2)cc1` was tested. Which Potency did it give?
**A.** The Potency was “inactive”.

**Q.** For `c1nc(NCCCN2CCOCC2)c2cc(-c3ccc4c(c3)OCO4)ccc2n1`, which Potency is on record?
**A.** The Potency was “inactive”.

**Q.** How did the Potency turn out when `Cc1cc(/C=C2/C(=O)Nc3ccccc32)cc(C)c1O` was run?
**A.** The Potency was “inactive”.

**Q.** For `COc1cccc(NS(=O)(=O)c2ccc3c(c2)CCC(=O)N3)c1`, which Potency is on record?
**A.** Its Potency is “inactive”.

**Q.** With `C[C@@H](NC(c1ccc(F)cc1)c1ccc2cccnc2c1O)c1ccccc1` (stereo not given in full) as the compound, how does the Potency read?
**A.** The Potency was “inactive”.

**Q.** Which Potency does the source give for `CC(=O)Nc1sc2c(c1-c1ccc(C(N)=O)cc1)CCNC2` here?
**A.** Its Potency is “inactive”.

**Q.** `O=C(NC1CCCc2c1cnn2-c1ccc(F)cc1F)c1ccn[nH]1` (stereo not given) was tested. Which Potency did it give?
**A.** The Potency was “inactive”.

**Q.** Which Potency does the source give for `COC(=O)c1cc2c(C(F)(F)F)cc(-c3ccccc3)cc2n1O` here?
**A.** The Potency was “inactive”.

**Q.** For `CNC(=O)c1cnn2c(C)cc(C)nc12`, which Potency is on record?
**A.** Its Potency is “inactive”.

**Q.** `Cc1cccc(-n2cnc3cc(C(=O)NC4CCCC4)ccc32)c1` was tested. Which Potency did it give?
**A.** Its Potency is “inactive”.

**Q.** With `COc1cccc(C2C(C#N)=C(NC(=O)NCc3ccccc3)Oc3ccc4ccccc4c32)c1` (stereo not given) as the compound, how does the Potency read?
**A.** Its Potency is “inactive”.

**Q.** `CC(=O)OC1CC2C3(C)CCC(OC(=O)CC(=O)O)C(C)(C)C3CCC2(C)C2(C)CCC(C3(C)CCC(=O)O3)C12` (stereo not given) was tested. Which Potency did it give?
**A.** Its Potency is “inactive”.

**Q.** For `Cc1cc(NS(=O)(=O)c2cc3c(cc2F)NC(=O)CC3)ccc1Cl`, which Potency is on record?
**A.** The Potency was “inactive”.

**Q.** `Cc1cc2c(s1)c1cnn(Cc3cccc(C(F)(F)F)c3F)c(=O)c1n2C` was tested. Which Potency did it give?
**A.** Its Potency is “inactive”.

**Q.** Which Potency does the source give for `O=C1CCCC2=C1C(c1[nH]ncc1Cl)NC(=NCc1cccs1)N2` (stereo not given) here?
**A.** Its Potency is “inactive”.

**Q.** Which Potency does the source give for `CC(=O)NC(c1cccs1)c1cc(F)c2cccnc2c1O` (stereo not given) here?
**A.** The Potency was “inactive”.

**Q.** Which Potency does the source give for `Cc1ccc(NS(=O)(=O)c2cc3c(cc2F)NC(=O)CC3)cc1C` here?
**A.** Its Potency is “inactive”.

**Q.** For `c1nc(NCC2CCCO2)c2ccc(-c3ccc4c(c3)OCO4)cc2n1` (stereo not given), which Potency is on record?
**A.** The Potency was “inactive”.

**Q.** For `C=C1C(=O)O[C@@H]2C[C@H](C)[C@@H]3CC(=O)[C@H](O)[C@@]3(C)C[C@H]12`, which Potency is on record?
**A.** The Potency was “inactive”.

**Q.** For `CCC1(CC)CCN(C(=O)CC(c2ccc3c(c2)OCO3)c2c(O)cc(OC)cc2OC)C1` (stereo not given), which Potency is on record?
**A.** The Potency was “inactive”.

**Q.** With `COc1ccc(C2Nc3ccccc3C(=O)N2Cc2ccccc2OC)cc1COc1c(C)cc(NC(C)=O)cc1C` (stereo not given) as the compound, how does the Potency read?
**A.** Its Potency is “inactive”.

**Q.** Which Potency does the source give for `CCCCC1CCC(C(=O)Nc2ccc(S(=O)(=O)Nc3nccs3)cc2)CC1` (stereo not given) here?
**A.** Its Potency is “inactive”.

**Q.** Which Potency does the source give for `CCCN(CCC)C(=O)C(CCC(=O)OCCCN1CCN(CCOC(=O)Cc2c(C)n(C(=O)c3ccc(Cl)cc3)c3ccc(OC)cc23)CC1)NC(=O)c1ccccc1` (stereo not given) here?
**A.** Its Potency is “inactive”.

**Q.** For `COc1ccc2c(c1)Oc1ncn(CCN3CCOCC3)c(=N)c1C2c1ccc(OC)c(OC)c1` (stereo not given), which Potency is on record?
**A.** Its Potency is “inactive”.
